Source: PubChem BioAssay (National Center for Advancing Translational Sciences (NCATS))
JMJD2A Tudor – qHTS Assay for Inhibitors of JMJD2A-Tudor Domain; Lysine-specific demethylase 4A (Homo sapiens), O75164; AlphaScreen JMJD2A-Tudor / H3K4me3 peptide binding; Potency, µM (titrated, usually from 114 µM), actives largely listed as inhibitors; hit rate 4.4% among 390,000; AID 504339, 2011; further: nearly all actives have a fitted effect of over 50% in size
HP1b chromo inh – HTS for Inhibitors of HP1-beta Chromodomain Interactions with Methylated Histone Tails. Potency, µM (doses to about 114 µM), hits mostly inhibitors. AlphaScreen HP1-beta / biotin-H3K9me3 peptide binding. hit rate 0.56% among 390,000; further: nearly all actives have a fitted effect of over 70% in size
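AlphaScreen: HP1-beta (50 nM) preformed 30 min with biotin-H3(1-18)K9me3 peptide (50 nM) in PBS pH 7.4, 0.01% Tween-20. Compound added for 30 min at RT, then streptavidin donor/nickel chelate acceptor beads (10 ug/mL) for 30 min.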
BAZ2B inh – qHTS Assay for Inhibitors of BAZ2B. Bromodomain adjacent to zinc finger domain protein 2B (Homo sapiens), Q9UIF8. AlphaScreen BAZ2B-H3K14Ac peptide displacement. Potency, µM (series often up to 114 µM), actives largely listed as inhibitors. hit rate 4.4% among 360,000; further: nearly all actives have a fitted effect of over 60% in size
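BAZ2B (50 nM) with biotin-H3(5-23)K14Ac peptide (50 nM) in PBS pH 7.4, 0.01% Tween-20, preformed 30 min, then compound 30 min at room temperature; top concentration 110uM. AlphaScreen streptavidin donor/nickel chelate acceptor beads (10 ug/mL final), 20 min dark, signal read.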
TDP1 inh – qHTS Assay for Inhibitors of Tyrosyl-DNA Phosphodiesterase (TDP1); recombinant TDP1, AlphaScreen DNA substrate cleavage; Potency, µM (highest dose often 130 µM), actives largely listed as inhibitors; hit rate 0.28% among 350,000; AID 485290, 2010; Tyrosyl-DNA phosphodiesterase 1 (Homo sapiens), Q9NUW8; further: nearly all actives have a fitted effect of over 40% in size
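Signal: AlphaScreen proximity between streptavidin donor and anti-FITC acceptor beads on intact substrate. Reaction: Tdp1 1 nM, substrate 15 nM final, 5 min RT after 15 min compound preincubation.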
Sfp PPTase inh – qHTS Assay for Inhibitors of Bacillus subtilis Sfp phosphopantetheinyl transferase (PPTase) | 4'-phosphopantetheinyl transferase ffp (Bacillus subtilis), Q9F4F7 | Biochemical Sfp PPTase activity, qHTS | Potency, µM, actives largely listed as inhibitors | hit rate 3.5% among 310,000 | AID 1490, 2009;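 further: the enzyme is Sfp with the accession as filed and its product quenches rhodamine fluorescence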
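With Hepes-Na pH 7.6 buffer containing 10 mM MgCl2, Sfp (15 nM) modified BHQ-2-YbbR (12.5 uM) using rhodamine-CoA (5 uM). Two reads 30 minutes apart at 525/598 nm yielded each well's rate.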
G9a inh – qHTS Assay for Inhibitors of Histone Lysine Methyltransferase G9a | hit rate 8.8% among 350,000 | Histone-lysine N-methyltransferase EHMT2 (Homo sapiens), Q96KQ7 | G9a H3K9 monomethylation, AlphaScreen, 2 h | Potency, µM (doses to about 102 µM), usual class: inhibitors | AID 504332, 2011; further: nearly all actives have a fitted effect of over 75% in size
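Methyltransferase reactions run at room temperature for 2 h (20 nM enzyme, 500 nM biotin-H3K9 peptide, 20 uM SAM) after a 15 min compound preincubation; product detected by AlphaScreen beads and anti-H3K9me1 antibody.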
Each line names hits and unclear results; the compound was inactive in the other large screens. Compounds with a hit are over-represented: about 12% of the library has one in this group of screens. The call rests on the fitted dose curve; in most records, active means well fitted curve in the direction sought with a large enough effect; inconclusive means small, poorly fitted or top-dose-only effect, or another doubt; inactive means no such curve, though single readings can be large; an effect the other way counts as inactive or inconclusive.

O=C(CC1S/C(=N/N=C/C=C/c2ccccc2)NC1=O)Nc1ccc(C(=O)O)cc1 (centres undefined)	BAZ2B inh 79.4µM, G9a inh inconclusive (no result: TDP1 inh)
COc1cccc(CN2CCNC(=O)C2CC(=O)NCc2cc(C(C)C)no2)c1 (centres undefined)	G9a inh 50.1µM
Cc1coc(C)c1C(=O)CC1(O)C(=O)N(Cc2ccccc2)c2ccccc21 (centres undefined)	JMJD2A Tudor 89µM, HP1b chromo inh inconclusive, BAZ2B inh inconclusive, Sfp PPTase inh inconclusive
CCCCC1(C)OC(=O)C(=Cc2ccc(N(CC)CC)cc2)C(=O)O1 (centres undefined)	JMJD2A Tudor inconclusive, BAZ2B inh 56µM, G9a inh 71µM
COc1cc(CC(=O)O)c([N+](=O)[O-])cc1OC	none (no result: TDP1 inh)
COC(=O)/C=C1/SC(=NC(=O)c2ccc(F)cc2)NC1=O	Sfp PPTase inh 28µM, G9a inh inconclusive
CC(=O)C1=C(C)NC(SCC(=O)Nc2nc3ccccc3s2)=C(C#N)C1c1ccc(Cl)cc1 (centres undefined)	Sfp PPTase inh 40µM, G9a inh 8.9µM
CC(=O)NC(c1ccc(C)cc1)c1cc(Cl)c2cccnc2c1O (centres undefined)	none (no result: TDP1 inh)
Cc1cc(OCC(=O)N(Cc2ccc(N(C)C)cc2)CC2CCCO2)ccc1Cl (centres undefined)	JMJD2A Tudor 35µM, HP1b chromo inh inconclusive, BAZ2B inh 28µM, G9a inh 13µM (no result: Sfp PPTase inh)
COc1cc(NS(=O)(=O)c2ccc(NC(=O)/C(=C\c3ccccc3OC)NC(=O)c3ccccc3)cc2)nc(OC)n1	G9a inh 20µM
CCn1cc(C(=O)O)c(=O)c2cc(F)c(N3CCN(S(=O)(=O)c4ccc(Br)cc4)CC3)cc21	none (no result: JMJD2A Tudor, HP1b chromo inh)
C=CCn1c(-c2ccc(Cl)cc2)cnc1SC(C)C(=O)NC(N)=O (centres undefined)	G9a inh inconclusive
O=C(c1ccc(-c2ccc(Cl)cc2)o1)N1CCN(c2ccc([N+](=O)[O-])cc2Cl)CC1	HP1b chromo inh inconclusive, G9a inh inconclusive
COC(=O)c1c(SC)nc2ccccc2c1OCc1ccc(Cl)cc1	none (no result: TDP1 inh, Sfp PPTase inh)
CN(Cc1ccccc1)C(=O)COC(=O)c1ccccc1SCC(=O)N1CCCC1	none (no result: Sfp PPTase inh)
O=C(Nc1ccccc1C(F)(F)F)c1ncn[nH]1	JMJD2A Tudor 7.9µM, BAZ2B inh 14µM, Sfp PPTase inh inconclusive (no result: G9a inh)
COc1ccc(Nc2ncnc3c2cnn3C)c(OC)c1	none (no result: Sfp PPTase inh)
Cc1ncsc1C(=O)N1CCCC(C(=O)c2ccc3ccccc3c2)C1 (centres undefined)	none (no result: G9a inh)
COc1ccc(CNC(=O)c2ccc3c(=O)n(CCCN4CCCC4=O)c(=S)[nH]c3c2)cc1	none
COc1ccccc1-c1noc(CCC(=O)Nc2cccc(C)c2)n1	Sfp PPTase inh inconclusive, G9a inh 35µM
CCCN1CCCc2cc(CN)ccc21	JMJD2A Tudor 4µM, HP1b chromo inh inconclusive, BAZ2B inh 45µM, Sfp PPTase inh inconclusive, G9a inh 8.9µM
Cc1ccsc1C1NC(=O)c2ccccc2N1 (centres undefined)	G9a inh inconclusive
COc1ccc(-n2c(C)cc(/C=C3/SC(=S)N(C)C3=O)c2C)cc1	none
Cc1ccc(N2CCN(C(=O)c3nn(C)c4c3CS(=O)(=O)c3ccccc3-4)CC2C)cc1 (centres undefined)	BAZ2B inh inconclusive, G9a inh inconclusive
Cc1ccc(S(=O)(=O)NC2c3cccc4cccc(c34)C2Sc2ncccn2)cc1 (centres undefined)	none
CCC(=O)c1cccc(-c2ccccc2)c1CC	none (no result: BAZ2B inh, TDP1 inh, Sfp PPTase inh, G9a inh)
Oc1c(Br)cc(C2N=C(c3ccccc3Cl)NO2)cc1Br (centres undefined)	JMJD2A Tudor 40µM, HP1b chromo inh inconclusive
CC(C)(C)OC(=O)C[C@H]1C/C=C\C[C@H](CC(=O)N(CCO)Cc2ccccc2)C(=O)NC[C@H](c2ccccc2)OC1=O	none (no result: BAZ2B inh, Sfp PPTase inh, G9a inh)
